Molecules are shown by their SMILES. Inconclusive results are not listed. Activity calls are given as the source filed them. The call rests on the fitted dose curve; in most records, active means well fitted cell-killing curve with a large enough effect; inconclusive means small, poorly fitted or top-dose-only effect, or effect the other way; inactive means no such curve, though single readings can be large or run the other way.
Potency means the concentration at half of the fitted maximal effect.

This experiment is described as follows: Viability qHTS for spleen associated tyrosine kinase inhibitor (SYKi) drug resistant MV4-11 cells (AID 1963824). Further: nearly all actives have a fitted effect of over 35% in size. To be noted: SYKi-resistant MV4-11 viability, CellTiter-Glo, 72 h; series mostly up to 45 µM. The procedure, abridged:
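SYK inhibitor-resistant MV4-11 AML cells, 500 per well, added to predispensed compounds and incubated 72 hr at 37 C, 5% CO2. Viability measured by CellTiter-Glo luminescence after 10 min at room temperature.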
On the technique in general: qHTS replaces the single test concentration by a dilution series.
As for `C[C@]12CC[C@H]3[C@@H](CC[C@@]45O[C@H]4C(O)=C(C#N)C[C@]35C)[C@H]1CC[C@H]2O`, the Potency is 11.9 µM (active).

`CCCCCCn1c(=O)c(C(=O)Nc2ccc(C(=O)OCCC)cc2)c(O)c2ccccc21`: the viability, % of control is 83.2% [at 9.25 µM] (inactive).

`O=c1[nH]c2ccccc2n1CCCN1CCC(n2c(=O)[nH]c3cc(Cl)ccc32)CC1`: the Potency is 18.6 µM (active).

Consider `CCC1(CC)C(=O)NC(=O)NC1=O`, for which the Potency entry is “inactive”.

On to `COC1=C[C@@H]2[C@@H]3Cc4ccc(OC)c(O)c4[C@]2(CCN3C)CC1=O`, for which the Potency is 18.6 µM (active).

Take `O=C(O)C(=O)c1cn(Cc2ccccc2)c2ccc(-c3ccc(OC(F)(F)F)cc3)cc12`: the Potency was 20.6 µM (active).

In the case of `C=C(C)[C@@H]1CCC(C)=C[C@H]1c1c(O)cc(CCCCC)cc1O`, the Potency was 16.6 µM (active).

Regarding `Nc1ccn(C[C@@H](CO)OCP(=O)(O)O)c(=O)n1`, the viability, % of control is 69.1% [at 9.25 µM] (inactive).

Regarding `C#CC1(O)CCC2C3CCC4=CC(=O)CCC4(C)C3CCC21C` (stereo not drawn), the Potency was 11.8 µM (active).

For `O=S(=O)(CC1CS1)c1ccc(Oc2ccccc2)cc1` (stereo not drawn), the Potency is 10.5 µM (active).

Regarding `CN(C)[C@@H]1C(=O)C(C(N)=O)=C(O)[C@@]2(O)C(=O)C3=C(O)c4c(O)cccc4[C@@](C)(O)[C@H]3C[C@@H]12`, the Potency was 16.6 µM (active).

Regarding `O=c1[nH]c2ccccc2n1C1CCN(Cc2ccc(-c3[nH]c4cc5ncnc5cc4nc3-c3ccccc3)cc2)CC1`, the Potency is 1.84 µM (active).

Regarding `C[C@]12CCC(=O)C=C1CC[C@@H]1[C@H]3CC[C@](C)(O)[C@@]3(C)CC[C@@H]12`, the Potency was 21.9 µM (active).

The values above are taken from PubChem BioAssay (NCATS).
